This passage reports EC50 results from PubChem BioAssay AID504697 (The Scripps Research Institute Molecular Screening Center, 2011).

Unmarked numbers belong to inactive results. Activity calls are given as the source filed them.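 How the source made its calls: active means EC50 at or below 10 µM; inactive means EC50 above 10 µM.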 Bounds are passed on as bounds.

The nature of the assay: compound autofluorescence in calcium buffer – biochemical, fluorescence, no RTF in test wells, artefact control for cardiac thin filament activator project, dose response (AID 504697).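 Further: emission near 535 nm under roughly 485 nm excitation as for IANBD.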 To be noted: compound-only fluorescence in RTF assay buffer with Ca2+ (no RTF in test wells), artifact counterscreen.
As to `O=C(O)c1ccccc1CSc1nnnn1-c1ccccc1`, the EC50 was over 71.5 µM.

As for `Cc1cc(NC(=O)COC(=O)C(Cc2ccccc2)NC(=O)c2ccco2)no1` (stereo unspecified), the EC50 was over 71.5 µM.

With `CC1=CC(=C(C#N)c2nc3ccccc3s2)C=C(C)N1c1ccc(F)cc1`, the EC50 was 22.2 µM.

Take `CCN1C(=O)/C(=C/C=C2/SCCN2C)SC1=S`: the EC50 is 2.63 µM (active).

With `O=C(CSc1nc2ncc(Br)cc2[nH]1)c1cccc([N+](=O)[O-])c1`, the EC50 is over 71.5 µM.

On to `COc1ccc(S(=O)(=O)N2CN(Cc3ccco3)c3nc4ccccc4nc32)cc1`, for which the EC50 was over 71.5 µM.

For the compound `COc1ccc(C)cc1NC(=O)C12CCC(C)(C(=O)O1)C2(C)C` (stereo unspecified), the EC50 is over 71.5 µM.

For `CCSC1=N/C(=C\C=C2/Oc3ccccc3N2CC)C(=O)S1`, the EC50 is 11.9 µM.

Regarding `COc1ccccc1NS(=O)(=O)c1cc([N+](=O)[O-])ccc1N/N=C/c1c(C)[nH]c2ccccc12`, the EC50 was 9.25 µM (active).

`CC(=O)Nc1cc(C(=O)NCc2ccco2)ccc1Sc1ccc(F)cc1`: the EC50 was over 71.5 µM.

Turning to `Fc1ccc(CNC(=S)NCc2ccc(F)cc2)cc1`, the EC50 is over 71.5 µM.

In the case of `N#Cc1ccc(S(=O)(=O)NC2CCCCNC2=O)cc1` (stereo unspecified), the EC50 is over 71.4 µM.

`O=[n+]1c2c(n([O-])c3cc(F)c(N4CCCC4)cc31)CCC2`: the EC50 was 9.61 µM (active).

For the compound `O=C(NC1CCCCC1)c1cc2nc3c(c(C(F)(F)F)n2n1)CCCC3`, the EC50 was over 71.5 µM.

On to `COc1ccc(N/C=C2\C(=O)CCc3c2oc2cc(Cl)c(O)c(Cl)c32)cc1`, for which the EC50 was 7.28 µM (active).

Regarding `S=C(Nc1cc(Cl)ccc1Oc1ccccc1)N1CCN(c2ccccn2)CC1`, the EC50 was over 71.4 µM.

Take `O=c1[nH][nH]c(C(F)(F)F)c1C=Nc1cccc(Cl)c1`: the EC50 is over 71.5 µM.

Take `CC(COC(=O)c1ccccc1)(COC(=O)c1ccccc1)/[N+]([O-])=C/c1ccccc1`: the EC50 was over 71.5 µM.

As to `CC(C)(C)C(=O)/C=c1\s/c(=C\c2ccc(-c3ccc([N+](=O)[O-])cc3)o2)c(=O)n1CC(=O)NC(N)=O`, the EC50 is 1.72 µM (active).

`Cc1cc2nc(C3CCCN(C(=O)NCc4ccccc4)C3)[nH]c2cc1C` (stereo unspecified): the EC50 is over 71.6 µM.

Regarding `C=COc1ccc(N2C(=O)c3ccccc3OC2C)cc1` (stereo unspecified), the EC50 is over 71.4 µM.

As for `O=C1c2cccc3c(N4CCCCC4)ccc(c23)C(=O)N1c1cccc(O)c1`, the EC50 was 5.54 µM (active).

For the compound `CCOC(=O)/C(=C/C1=CC(=C/N(C)C)/C(=O)O1)C(C)=O`, the EC50 is 15.3 µM.

Turning to `O=C(/C=C/c1cn(CC(O)CN2CCCCC2)c2ccccc12)c1cccs1` (stereo unspecified), the EC50 was 34.6 µM.

For `Cc1cc(C)c2nc(NC(=O)C3CCCO3)sc2c1` (stereo unspecified), the EC50 was over 71.5 µM.

On to `Cc1ccccc1-n1nnnc1SCC(C)C`, for which the EC50 is over 71.5 µM.

For the compound `O=C(c1cnc2ccccc2n1)N1CCN(c2ccc(C(F)(F)F)cn2)CC1`, the EC50 is over 71.4 µM.

For `Cn1nc(NC(=O)C2CCC2C(=O)O)c2c(F)cccc21` (stereo unspecified), the EC50 was over 71.5 µM.

With `Cc1ccc[n+](-c2nc([O-])sc2C=O)c1`, the EC50 was 5.53 µM (active).

With `Fc1ccc(-c2nnc(-c3ccc(Cl)cc3Cl)o2)cc1`, the EC50 was over 71.5 µM.

As for `O=C(NCc1ccc(Cl)cc1)C1CCN(c2cnccn2)CC1`, the EC50 was over 71.4 µM.

Regarding `CCn1nc(-c2ccccc2)c2nc3ccccc3nc21`, the EC50 was 10.3 µM.

Turning to `CC(C)CN1CCN(Cc2cccn2-c2ccc(Cl)cn2)CC1CCO` (stereo unspecified), the EC50 is over 71.5 µM.

As for `CSc1ccc(C2C(C(=O)c3ccco3)=C(O)C(=O)N2c2nnc(SC)s2)cc1` (stereo unspecified), the EC50 was 0.726 µM (active).

For `CCOC(=O)N1CCN(C(=S)Nc2ccccc2C)CC1`, the EC50 was over 71.4 µM.

For the compound `COc1ccccc1N1CCN(c2ccc([N+](=O)[O-])cc2Cl)CC1`, the EC50 is over 71.5 µM.
